Screening data: PubChem BioAssay, National Center for Advancing Translational Sciences (NCATS)
Only a selection was taken, and hits are over-represented in it overall.
KDM5B inh – Primary screen for KDM5B Histone Demethylases FDH-coupled qHTS | Lysine-specific demethylase 5B (Homo sapiens), Q9UGL1 | KDM5B demethylase, FDH-coupled NADH fluorescence (FDH is formaldehyde dehydrogenase) | Potency, µM (highest dose often 57.7 µM), hits mostly inhibitors | 2.6% of 220,000 active; active means well fitted inhibition curve with a large enough effect; further: 0% is about no effect; nearly all actives have a fitted effect of over 70% in size
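Measured: NADH fluorescence change, 30 min, RT. System: KDM5BΔAP 200 nM final, H3K4me3 peptide, α-KG, Fe(II), ascorbate, NAD⁺ plus FDH, pH 7.5 HEPES. Compounds: titrated, 10 min pre-incubation with enzyme.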
Starred values were filed as active, the others as inactive. Potency means the concentration at half of the fitted maximal effect.

For COc1ccc(C(=O)N[C@H]2CO[C@H]3[C@@H]2OC[C@@H]3n2cc(CN(C)Cc3ccccc3)nn2)cc1 the results were KDM5B inh inactive.
`Cc1ccc(C(C)C)c(OC(=O)c2ccc(C#N)cc2)c1` gave KDM5B inh inactive.
`Cc1noc(C)c1CC(=O)N[C@@H]1CN(c2ccccn2)C[C@H]1CN(C)C` gave KDM5B inh 32µM*.
O=C(C(Sc1nc2ccccc2o1)c1ccccc1)N1CCCC1 (configuration not stated) was read as KDM5B inh inactive.
Screening COc1ccc(C2(C(=O)N3CCCC(C(=O)NCc4ccccc4)CCNC(=O)CC3)CC2)cc1 (configuration not stated) returned KDM5B inh inactive.
For COc1ccc(C(=O)N[C@H]2C[C@H]3C(=O)NC[C@@H](CCC(=O)N4CCN(C)CC4)N3C2)cc1 the results were KDM5B inh inactive.
For CCC(C)NC(=O)CCc1c(C)nc2c(c(C)nn2-c2ccc(C)cc2)c1C (configuration not stated) the results were KDM5B inh inactive.
Screening CC(C)c1noc(-c2cccn3c(CNC(=O)c4cc(F)ccc4Cl)nnc23)n1 returned KDM5B inh 22µM*.
Screening Cc1ccsc1CN1CCC2(CC1)CN(c1ccncn1)CC2CO (configuration not stated) returned KDM5B inh inactive.
For CCCCN1CCN(C(=O)c2cc(-c3ccncc3)nc3ccccc23)CC1 the results were KDM5B inh inactive.
`NC(=O)Cc1c[nH]c2ncc(-c3ccc(Cl)cc3)cc12` gave KDM5B inh 20µM*.
`COc1ccc(-c2nc(C3CC3)nc3c2CCN(CC2CCCCC2)CC3)cc1` gave KDM5B inh 25µM*.
Screening CCCc1noc(-c2cccn3c(CNC(=O)C4CCC4)nnc23)n1 returned KDM5B inh 28µM*.
For O=C(c1cccs1)N1CCCCCCC1 the results were KDM5B inh inactive.
For Cc1cc(C(=O)NCc2ccc(F)cc2)c2c(C3CCCN3)noc2n1 (configuration not stated) the results were KDM5B inh inactive.
`CC(=O)Nc1ccc(OCC(=O)N/N=C/C(C)C)cc1` gave KDM5B inh inactive.
For CN(CCc1nc2c([nH]1)CC(C)(C)CNC2=O)c1ccccc1 the results were KDM5B inh inactive.
O=C(NCc1ccc(Cl)cc1)c1nc(Cc2c[nH]c3ccccc23)no1 was read as KDM5B inh inactive.
For COCc1ccc2c(c1)c(OC(C)(C)C(=O)NCCc1cccnc1)nn2Cc1ccccc1 the results were KDM5B inh inactive.
`C#CCOc1ccccc1-c1c(-c2ccccc2)ncn1CCCO` gave KDM5B inh inactive.
`Cc1cccc(NC(=O)N2CCC(CC(=O)NC3CC3)C2)c1` (configuration not stated) gave KDM5B inh inactive.
Cn1c(CCC(=O)NCc2ccon2)nc2cc(S(=O)(=O)N3CCCC3)ccc21 was read as KDM5B inh inactive.
Screening CCN(CC)Cc1nc(C2(O)CCN(Cc3ccccc3C(F)(F)F)CC2)cs1 returned KDM5B inh inactive.
O=C(NC1CC1)C(=O)N1CCN(C(=O)c2cc3ccccc3[nH]2)CC1 was read as KDM5B inh inactive.
CCc1ccc(C2C=C(c3ccc(Br)cc3)Nc3ncnn32)cc1 (configuration not stated) was read as KDM5B inh inactive.
`O=C(O)c1cccc(C(=O)N2C[C@@H](C(=O)O)[C@H](c3ccc4c(c3)OCO4)C2)c1` gave KDM5B inh inactive.
Cc1noc([C@@H]2CN(C(=O)c3ccc4[nH]ccc4c3)C[C@H]2CO)n1 was read as KDM5B inh inactive.
O=C(O)CCC(=O)N1CCN(CCc2ccccc2)CC1 was read as KDM5B inh inactive.
`Cc1ccc(C(=O)N2CCC(c3nc4cc(C(F)(F)F)ccc4s3)CC2)cn1` gave KDM5B inh inactive.
`O=C(NCc1nnc2ccc(-c3ccc(Cl)cc3)nn12)c1cccc(Br)c1` gave KDM5B inh 28µM*.
`Cc1cc(S(=O)(=O)c2cc3cc(F)ccc3oc2=O)ccc1F` gave KDM5B inh inactive.
`CCOC(=O)C1CCCN(CCN(C)C)C1` (configuration not stated) gave KDM5B inh inactive.
For CC(=O)Nc1c(C)cccc1C(C)C the results were KDM5B inh inactive.
CCOc1ccc2cc(-c3csc(Nc4ccc(F)cc4)n3)c(=O)oc2c1 was read as KDM5B inh inactive.
For O=C(NCc1nc(-c2cccc(F)c2)c(-c2ccccn2)[nH]1)N1CCCC1 the results were KDM5B inh 22µM*.
For Oc1ccccc1CN1CCNc2cc(Nc3cccnc3)ncc2C1 the results were KDM5B inh 35µM*.
`Cc1ccc(C(NC(=O)c2cc(=O)c3cc(C)ccc3o2)C2CC2)cc1` (configuration not stated) gave KDM5B inh inactive.
`O=C(Cn1ccn2nc(-c3ccccc3)c(CO)c2c1=O)NCCCc1ccccc1` gave KDM5B inh inactive.
Cc1noc(-c2nc(Cc3cccc(F)c3)no2)n1 was read as KDM5B inh inactive.
